# Assay results taken from the supplement of paper PMC7858590.
# ± gives the standard deviation of the averaged measurements. In all, about 3,800 compounds were measured (“cell shape (eccentricity) Z-score vs DMSO control”: median about 1.1, lowest 2% from about -4.7 on). For the sample, the lowest values were picked, then their nearest neighbours and some compounds at random.
# Test system: human monocyte-derived macrophages (M0)
# Assay: cell shape (eccentricity) Z-score vs DMSO control; higher = more elongated, M2-like morphology
# Conditions: 20 µM; 24 h; macrophage state: M0 (M-CSF)
row,Structure (SMILES),cell shape (Z-score)
1,COc1nc(N)nc2c1ncn2[C@@H]1O[C@H](CO)[C@@H](O)[C@@H]1O,0.62 ± 1.5
2,Cc1c(Cl)cccc1Nc1ccccc1C(=O)O,1.66
3,COc1ccc2c(C)cc(=O)oc2c1,4.64
4,C[C@@H]1O[C@@H](O[C@H]2[C@H](OC(=O)[C@]34CCC(C)(C)C[C@H]3C3=CCC5[C@@]6(C)C[C@H](O)[C@H](O[C@@H]7O[C@H](C(=O)O)[C@@H](O)[C@H](O)[C@H]7O)[C@@](C)(CO)C6[C@H](O)C[C@@]5(C)[C@]3(C)C[C@H]4O)O[C@@H](CO)[C@@H]2O)[C@H](O)[C@H](O)[C@H]1O[C@@H]1OC[C@@H](O)[C@H](O[C@H]2OC[C@](O)(CO)[C@H]2O)[C@H]1O (stereo partly drawn),-10.1
5,CC1(CO)CC(O)CC2(C)C3=C(CCC12)C(=O)OC3 (stereo not drawn),-1.57
6,CCOC(=O)[C@H](CCc1ccccc1)N[C@@H](C)C(=O)N1Cc2ccccc2C[C@H]1C(=O)O,2.22
7,C[C@H](NC(=O)/C(C#N)=C/c1ccc(O)c(O)c1)c1ccccc1,-2.26
8,COc1cc2c(c(OC)c1OC)-c1cc3c(cc1C[C@H]1C(=O)OC[C@@H]1C2)OCO3,0.816
9,CC(C)=CCc1c(O)cc(O)c2c1OC(c1ccc(O)c(O)c1)CC2=O (stereo not drawn),1.24
10,CC(=O)O[C@@H]1CC2C(C)(C)[C@H](O)CC[C@]2(C)C2CC[C@@]3(C)[C@H](c4ccoc4)OC(=O)C4OC43[C@@]21C (stereo partly drawn),2.33
11,CC1OC(O[C@H]2[C@@H](O)C[C@@]3(C)C(CC[C@]4(C)C3CC=C3[C@@H]5CC(C)(C)CC[C@]5(C(=O)OC5OC(C)C(OC6OCC(OC7OCC(O)C(OC8OCC(O)C(O)C8O)C7O)C(O)C6O)C(O)C5O)CC[C@]34C)[C@]2(C)CO)C(O)C(OC2OC(CO)C(O)C(O)C2O)C1O (stereo partly drawn),0.13
12,CC1(C)C2CC[C@]3(C)C(C(=O)C=C4[C@H]5C[C@@](C)(C(=O)O)CC[C@]5(C)CC[C@]43C)[C@@]2(C)CC[C@@H]1O (stereo partly drawn),0.344
13,N=C(NCCCCCCNC(=N)NC(=N)Nc1ccc(Cl)cc1)NC(=N)Nc1ccc(Cl)cc1,-6.88
14,CC1(C)O[C@@H]2CC3C4CCC5=CC(=O)C=C[C@]5(C)[C@@]4(F)[C@@H](O)C[C@]3(C)[C@]2(C(=O)CO)O1 (stereo partly drawn),-2.57
15,C#CC1(OCC(O)CN2CCN(c3ccccc3OC)CC2)CCCCC1 (stereo not drawn),-0.311
16,Cc1ccc(/C(=C\CN2CCCC2)c2ccccn2)cc1,1.6
17,Cc1cccc(C)c1NC(=O)C[N+](C)(C)C,-4.98
18,CC(=O)OCC(=O)[C@H]1CCC2C3CC=C4C[C@@H](O)CC[C@]4(C)C3CC[C@@]21C (stereo partly drawn),3.17
19,COc1cc(C(C)/C=C(/C)CC(=O)O)oc(=O)c1C (stereo not drawn),0.462 ± 0.48
20,CN[C@H]1CC[C@@H](c2ccc(Cl)c(Cl)c2)c2ccccc21,-5.32
21,CCCSc1ccc2[nH]c(NC(=O)OC)nc2c1,-3.67
22,O=C1c2ccccc2CCC1CNCCc1ccc(O)cc1 (stereo not drawn),2.69
23,C=C1CCC2(C(=O)OC3OC(CO)C(O)C(O)C3O)CCC3(C)C(=CCC4C5(C)CC(O)C(OC6OCC(O)C(O)C6OC6OC(CO)C(O)C(O)C6O)C(C)(CO)C5CCC43C)C2C1 (stereo not drawn),0.275
24,COc1cc(C)c2c(c1C=O)Oc1c(c(C)c(O)c3c1C(O)OC3=O)OC2=O (stereo not drawn),-1.59
25,C=C1CC(O)C2C(=C)C(=O)OC2C2C(=C)C(OC3OC(CO)C(O)C(OC(=O)/C=C/c4ccc(O)c(O)c4)C3O)CC12 (stereo not drawn),-1.95
26,CS(=O)(=O)c1ccc(-c2nc(-c3ccc(F)cc3)c(-c3ccncc3)[nH]2)cc1,1.46
27,CCNC(=O)[C@@H]1CCCN1C(=O)[C@H](CCCNC(=N)N)NC(=O)[C@H](CC(C)C)NC(=O)[C@@H](COC(C)(C)C)NC(=O)[C@H](Cc1ccc(O)cc1)NC(=O)[C@H](CO)NC(=O)[C@H](Cc1c[nH]c2ccccc12)NC(=O)[C@H](Cc1cnc[nH]1)NC(=O)C1CCC(=O)N1 (stereo partly drawn),-0.749

row,Structure (SMILES),cell shape (Z-score)
1,CC(=O)O[C@@H]1[C@@H](O)[C@H](C)O[C@@H](Oc2c(-c3ccc(O)cc3)oc3cc(O[C@@H]4O[C@@H](C)[C@H](O)[C@@H](O)[C@H]4O)cc(O)c3c2=O)[C@@H]1O,1.24
2,CCCn1c(=O)c(C)cn2nc(N)nc12,3.53
3,Cc1cc(C(C)(C)CC(C)(C)C)ccc1OCCOCC[N+](C)(C)Cc1ccccc1,-4.7
4,CCN1CCN(c2cc3c(cc2F)c(=O)c(C(=O)O)cn3C2CC2)CC1,-0.0252
5,CC[N+](CC)(CC(=O)Nc1c(C)cccc1C)Cc1ccccc1,1.74
6,CC(=O)O[C@H]1CC[C@@]2(C)C(C[C@@H](OC(C)=O)[C@]3(C)C2CC[C@@]2(C)[C@H](c4ccoc4)OC(=O)[C@H]4O[C@]423)C1(C)C (stereo partly drawn),-2.07
7,Cn1c(=O)c2c(n(C)c1=O)n(C)c(=O)n2C,0.458
8,Cc1cc2nc3c(=O)[nH]c(=O)nc-3n(C[C@@H](O)[C@@H](O)[C@@H](O)CO)c2cc1C,0.422
9,CCn1cc(C(=O)O)c(=O)c2cc(F)c(N3CCN(C)CC3)cc21,-1.21
10,COc1cc(C[C@@H]2COC(c3ccc(O[C@@H]4O[C@H](CO)[C@@H](O)[C@H](O)[C@H]4O)c(OC)c3)[C@@H]2CO)ccc1O[C@@H]1O[C@H](CO)[C@@H](O)[C@H](O)[C@H]1O (stereo partly drawn),2.98
11,C=C(C(=O)O[C@H]1CC=C(C)C[C@H](O)[C@H]2[C@H](C)C(=O)O[C@@H]2/C=C/1C)[C@@H]1CCC(=C)[C@@H]2C[C@H](O[C@@H]3O[C@H](CO[C@H]4OC[C@](O)(CO)[C@H]4O)[C@@H](O)[C@H](O)[C@H]3O)C(=C)[C@@H]2C1,-4.65
12,OC1(c2ccc(Cl)c(C(F)(F)F)c2)CCN(CCCC(c2ccc(F)cc2)c2ccc(F)cc2)CC1,-6.96
13,N=C(N)Nc1ccc(Cl)cc1,0.554
14,C=C1C(=O)O[C@@H]2[C@H]3C(=C)[C@@H](O[C@@H]4O[C@H](CO)[C@@H](O)[C@H](O)[C@H]4O)C[C@H]3C(=C)C[C@@H](O)[C@@H]12,2.36
15,COc1ccc(C(=O)CC2(O)C(=O)Nc3c(Cl)ccc(Cl)c32)cc1 (stereo not drawn),-7.6
16,Cc1cc(O)c2c(c1)C(=O)C1=C(C2=O)C(O)C(O)C(O)C1O (stereo not drawn),-13.9
17,CC(C)(C)CC(C)(C)c1ccc(OCCOCC[N+](C)(C)Cc2ccccc2)cc1,-0.216
18,O=c1[nH]c2cc(Cl)ccc2c(O)c1-c1cccc(Oc2ccccc2)c1,-0.358
19,COc1cc2c(c(OC)c1OC)CCc1cc(O)c(O)cc1-2,-0.208
20,CCC[C@@H]1C[C@@H](C(=O)NC(C(C)Cl)C2O[C@H](SC)[C@H](O)[C@@H](O)[C@H]2O)N(C)C1 (stereo partly drawn),3.16
21,CC(=O)OC1C(=O)C2(C)C(O)CC3OCC3(OC(C)=O)C2C(OC(=O)c2ccccc2)C2(O)CC(OC(=O)C(O)C(NC(=O)c3ccccc3)c3ccccc3)C(C)=C1C2(C)C (stereo not drawn),-3.69
22,c1ccc(-c2n[nH]c3c2oc2ccccc23)cc1,0.646
23,COc1cc(/C=C/c2cc(O)cc(O[C@@H]3O[C@H](CO)[C@@H](O)[C@H](O)[C@H]3O)c2)ccc1O[C@@H]1O[C@H](CO)[C@@H](O)[C@H](O)[C@H]1O,2.22
24,CC(/C=C/C1(O)C(C)CC(O)CC1(C)C)OC1OC(CO)C(O)C(O)C1O (stereo not drawn),0.819
25,COc1cc(O)c2c(c1)C(=O)c1cc(C)cc(O)c1C2=O,2.65
26,C=C(COC(=O)C(C)C)C1Oc2cc(C(C)=O)ccc2C1OC(=O)C(C)C (stereo not drawn),1.56
